For 16 sequences, binding signal results are on record in publication PMC11006913.

Experiment in all cases: PBM; 200 nM protein, PBS
Holding throughout (conditions): dsDNA, one strand shown

In one test the target is T1, NKX2-6 (Homo sapiens, UniProt A6NCS4 118-204, R150C).
T1 sequence: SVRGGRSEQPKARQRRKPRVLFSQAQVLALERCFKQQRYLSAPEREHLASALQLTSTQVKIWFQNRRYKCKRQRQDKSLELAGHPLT

Test [1] addresses MSX2 (Homo sapiens, UniProt P35548 130-214, R199I).
For test [2], the target named is MSX2 (Homo sapiens, UniProt P35548 130-214).
Sequence of MSX2 (Homo sapiens, UniProt P35548 130-214) (P35548 130-214): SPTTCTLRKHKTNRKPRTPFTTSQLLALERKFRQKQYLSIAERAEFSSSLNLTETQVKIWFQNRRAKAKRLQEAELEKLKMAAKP
The target in test [3] is MSX2 (Homo sapiens, UniProt P35548 130-214, F161Y).
Sequence of MSX2 (Homo sapiens, UniProt P35548 130-214, F161Y) (P35548 130-214 F161Y): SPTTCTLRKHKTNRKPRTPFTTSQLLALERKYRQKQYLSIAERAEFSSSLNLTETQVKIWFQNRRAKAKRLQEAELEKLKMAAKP
Test [4] addresses ALX1 (Homo sapiens, UniProt Q15699 118-204, L144V).
The target in test [5] is ALX1 (Homo sapiens, UniProt Q15699 118-204, L144R).
Sequence of ALX1 (Homo sapiens, UniProt Q15699 118-204, L144R) (Q15699 118-204 L144R): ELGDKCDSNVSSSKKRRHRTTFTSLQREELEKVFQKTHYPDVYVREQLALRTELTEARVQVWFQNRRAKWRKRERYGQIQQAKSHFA
The target in test [6] is ALX1 (Homo sapiens, UniProt Q15699 118-204).
Sequence of ALX1 (Homo sapiens, UniProt Q15699 118-204) (Q15699 118-204): as the sequence (Q15699 118-204 L144R) above, with R27L counted along it
Test [7] deals with HOXD13 (Homo sapiens, UniProt P35453 263-343, T313R).
Sequence of HOXD13 (Homo sapiens, UniProt P35453 263-343, T313R) (P35453 263-343 T313R): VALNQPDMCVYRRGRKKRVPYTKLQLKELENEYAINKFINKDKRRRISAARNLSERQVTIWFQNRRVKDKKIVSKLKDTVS
In test [8] the target is HOXD13 (Homo sapiens, UniProt P35453 263-343).
Sequence of HOXD13 (Homo sapiens, UniProt P35453 263-343) (P35453 263-343): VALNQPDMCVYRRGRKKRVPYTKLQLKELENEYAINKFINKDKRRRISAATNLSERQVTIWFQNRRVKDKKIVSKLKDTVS
The target of test [9] is HOXD13 (Homo sapiens, UniProt P35453 263-343, T313A).
Sequence of HOXD13 (Homo sapiens, UniProt P35453 263-343, T313A) (P35453 263-343 T313A): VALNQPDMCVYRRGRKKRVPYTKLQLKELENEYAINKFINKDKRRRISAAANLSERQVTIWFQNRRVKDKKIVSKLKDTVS
Test [10] addresses ALX3 (Homo sapiens, UniProt O95076 139-225).
In test [11] the target is ALX3 (Homo sapiens, UniProt O95076 139-225, L168Q).
Sequence of ALX3 (Homo sapiens, UniProt O95076 139-225, L168Q) (O95076 139-225 L168Q): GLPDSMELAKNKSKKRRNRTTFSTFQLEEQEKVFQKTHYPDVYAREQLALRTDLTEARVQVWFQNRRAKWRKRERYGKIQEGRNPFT
Test [12] addresses ALX3 (Homo sapiens, UniProt O95076 139-225, L168V).
In test [13] the target is VAX1 (Homo sapiens, UniProt Q5SQQ9 86-172).
Sequence of VAX1 (Homo sapiens, UniProt Q5SQQ9 86-172) (Q5SQQ9 86-172): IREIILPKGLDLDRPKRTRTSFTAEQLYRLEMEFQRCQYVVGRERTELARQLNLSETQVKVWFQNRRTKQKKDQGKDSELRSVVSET
The target in test [14] is VAX1 (Homo sapiens, UniProt Q5SQQ9 86-172, T142I).
Sequence of VAX1 (Homo sapiens, UniProt Q5SQQ9 86-172, T142I) (Q5SQQ9 86-172 T142I): as the sequence (Q5SQQ9 86-172) above, with T57I counted along it
Test [15] has as its target VAX1 (Homo sapiens, UniProt Q5SQQ9 86-172, K157R).
For test [16], the target named is CRX (Homo sapiens, UniProt O43186 26-111).
Sequence of CRX (Homo sapiens, UniProt O43186 26-111) (O43186 26-111): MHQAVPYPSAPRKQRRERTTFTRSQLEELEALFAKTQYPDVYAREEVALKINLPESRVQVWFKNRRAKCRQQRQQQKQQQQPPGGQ
Test [17] has as its target T2, PAX4 (Homo sapiens, UniProt O43316 9-242, R200K).
T2 sequence: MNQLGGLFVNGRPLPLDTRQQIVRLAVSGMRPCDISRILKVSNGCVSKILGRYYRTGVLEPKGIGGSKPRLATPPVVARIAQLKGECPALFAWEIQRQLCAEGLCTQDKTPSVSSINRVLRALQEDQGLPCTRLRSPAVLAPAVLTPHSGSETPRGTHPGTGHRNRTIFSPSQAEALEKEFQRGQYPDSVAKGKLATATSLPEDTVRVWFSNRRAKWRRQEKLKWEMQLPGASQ

The target of test [18] is T3, PAX4 (Homo sapiens, UniProt O43316 9-242).
T3 sequence: T2 sequence with K192R

The target of test [19] is CRX (Homo sapiens, UniProt O43186 26-111, E42D).
Sequence of CRX (Homo sapiens, UniProt O43186 26-111, E42D) (O43186 26-111 E42D): as the sequence (O43186 26-111) above, with E17D counted along it
The target in test [20] is T4, PAX4 (Homo sapiens, UniProt O43316 9-242, R200Q).
T4 sequence: T2 sequence with K192Q

Test [21] concerns the target T5, PAX4 (Homo sapiens, UniProt O43316 9-242, F177V).
T5 sequence: T2 sequence with F169V, K192R

Test [22] has as its target T6, PAX4 (Homo sapiens, UniProt O43316 9-242, F177Y).
T6 sequence: T2 sequence with F169Y, K192R

Test [23] concerns the target T7, PAX4 (Homo sapiens, UniProt O43316 9-242, R227W).
T7 sequence: T2 sequence with K192R, R219W

Test [24] concerns the target CRX (Homo sapiens, UniProt O43186 26-111, R41L).
Test [25] addresses PRRX1 (Homo sapiens, UniProt P54821 80-166, F113S).
Test [26] deals with HOXB6 (Homo sapiens, UniProt P17509 132-218, K202E).
Sequence of HOXB6 (Homo sapiens, UniProt P17509 132-218, K202E) (P17509 132-218 K202E): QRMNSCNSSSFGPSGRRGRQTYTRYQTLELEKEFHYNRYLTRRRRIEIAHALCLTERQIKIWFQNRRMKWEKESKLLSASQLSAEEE
The target of test [27] is HOXA2 (Homo sapiens, UniProt O43364 129-215, R185T).
Sequence of HOXA2 (Homo sapiens, UniProt O43364 129-215, R185T) (O43364 129-215 R185T): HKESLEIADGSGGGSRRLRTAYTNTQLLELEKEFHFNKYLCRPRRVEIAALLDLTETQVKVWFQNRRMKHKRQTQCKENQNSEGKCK
A further test concerns the target PITX2 (Homo sapiens, UniProt Q99697 72-157).
Test [28] concerns the target HOXA2 (Homo sapiens, UniProt O43364 129-215, R185K).
Test [29] addresses HOXA2 (Homo sapiens, UniProt O43364 129-215, Y150S).
For test [30], the target named is PRRX1 (Homo sapiens, UniProt P54821 80-166).
Sequence of PRRX1 (Homo sapiens, UniProt P54821 80-166) (P54821 80-166): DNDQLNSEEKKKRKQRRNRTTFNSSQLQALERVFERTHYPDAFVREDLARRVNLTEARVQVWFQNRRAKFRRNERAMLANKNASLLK
Test [31] concerns the target HOXA2 (Homo sapiens, UniProt O43364 129-215).
In test [32] the target is HOXB6 (Homo sapiens, UniProt P17509 132-218).
Sequence of HOXB6 (Homo sapiens, UniProt P17509 132-218) (P17509 132-218): as the sequence (P17509 132-218 K202E) above, with E71K counted along it
The target in test [33] is ALX4 (Homo sapiens, UniProt Q9H161 200-286).
Sequence of ALX4 (Homo sapiens, UniProt Q9H161 200-286) (Q9H161 200-286): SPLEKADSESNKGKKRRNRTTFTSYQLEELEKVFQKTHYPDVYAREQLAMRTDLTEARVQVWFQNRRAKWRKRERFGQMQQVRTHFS
The target in test [34] is ALX4 (Homo sapiens, UniProt Q9H161 200-286, Q225E).
Sequence of ALX4 (Homo sapiens, UniProt Q9H161 200-286, Q225E) (Q9H161 200-286 Q225E): as the sequence (Q9H161 200-286) above, with Q26E counted along it
The target of test [35] is PROP1 (Homo sapiens, UniProt O75360 56-141).
Sequence of PROP1 (Homo sapiens, UniProt O75360 56-141) (O75360 56-141): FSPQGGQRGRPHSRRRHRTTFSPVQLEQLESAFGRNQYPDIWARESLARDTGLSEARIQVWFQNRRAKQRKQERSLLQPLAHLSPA
Test [36] deals with PROP1 (Homo sapiens, UniProt O75360 56-141, R99H).
Sequence of PROP1 (Homo sapiens, UniProt O75360 56-141, R99H) (O75360 56-141 R99H): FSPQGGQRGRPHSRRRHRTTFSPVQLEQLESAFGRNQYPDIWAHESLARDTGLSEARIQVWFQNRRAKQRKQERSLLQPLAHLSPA
Test [37] deals with PROP1 (Homo sapiens, UniProt O75360 56-141, F88S).
Sequence of PROP1 (Homo sapiens, UniProt O75360 56-141, F88S) (O75360 56-141 F88S): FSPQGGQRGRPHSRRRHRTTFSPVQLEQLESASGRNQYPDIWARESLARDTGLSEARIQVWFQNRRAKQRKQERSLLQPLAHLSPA

Where a chain is given by its changes, count along the chain named.

Sequence of CRX (Homo sapiens, UniProt O43186 26-111, R41L) (O43186 26-111 R41L): as the sequence (O43186 26-111) above, with R16L counted along it
Sequence of HOXA2 (Homo sapiens, UniProt O43364 129-215) (O43364 129-215): as the sequence (O43364 129-215 R185T) above, with T57R counted along it
Sequence of HOXA2 (Homo sapiens, UniProt O43364 129-215, Y150S) (O43364 129-215 Y150S): as the sequence (O43364 129-215 R185T) above, with Y22S, T57R counted along it
Sequence of HOXA2 (Homo sapiens, UniProt O43364 129-215, R185K) (O43364 129-215 R185K): as the sequence (O43364 129-215 R185T) above, with T57K counted along it
Sequence of ALX1 (Homo sapiens, UniProt Q15699 118-204, L144V) (Q15699 118-204 L144V): as the sequence (Q15699 118-204 L144R) above, with R27V counted along it
Sequence of PRRX1 (Homo sapiens, UniProt P54821 80-166, F113S) (P54821 80-166 F113S): as the sequence (P54821 80-166) above, with F34S counted along it
Sequence of ALX3 (Homo sapiens, UniProt O95076 139-225) (O95076 139-225): as the sequence (O95076 139-225 L168Q) above, with Q30L counted along it
Sequence of VAX1 (Homo sapiens, UniProt Q5SQQ9 86-172, K157R) (Q5SQQ9 86-172 K157R): as the sequence (Q5SQQ9 86-172) above, with K72R counted along it
Sequence of ALX3 (Homo sapiens, UniProt O95076 139-225, L168V) (O95076 139-225 L168V): as the sequence (O95076 139-225 L168Q) above, with Q30V counted along it
Sequence of MSX2 (Homo sapiens, UniProt P35548 130-214, R199I) (P35548 130-214 R199I): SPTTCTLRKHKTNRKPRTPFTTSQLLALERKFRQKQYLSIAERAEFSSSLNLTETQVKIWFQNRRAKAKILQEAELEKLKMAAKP

GGGGACCC: the binding signal with NKX2-6 is 9.43 upbm affinity estimate (log intensity, higher = more binding, comparable within an allelic series).

Regarding CTGCTGGC, the binding signal is 9.25 upbm affinity estimate (log intensity, higher = more binding, comparable within an allelic series) with MSX2 [1]; 9.22 upbm affinity estimate (log intensity, higher = more binding, comparable within an allelic series) in the test with MSX2 [2]; 9.31 upbm affinity estimate (log intensity, higher = more binding, comparable within an allelic series) with MSX2 [3].

In the case of GACGCGTC, the binding signal with ALX1 [4] was 6.58 upbm affinity estimate (log intensity, higher = more binding, comparable within an allelic series); with ALX1 [5], 6.43 upbm affinity estimate (log intensity, higher = more binding, comparable within an allelic series); in the test with ALX1 [6], 6.73 upbm affinity estimate (log intensity, higher = more binding, comparable within an allelic series).

For the sequence ATTTATGG, the binding signal in the test with HOXD13 [7] is 10.8 upbm affinity estimate (log intensity, higher = more binding, comparable within an allelic series); in the test with HOXD13 [8], 12.1 upbm affinity estimate (log intensity, higher = more binding, comparable within an allelic series); with HOXD13 [9] it was 11.8 upbm affinity estimate (log intensity, higher = more binding, comparable within an allelic series).

Consider CCAGGGGC, for which the binding signal with ALX3 [10] was 7.59 upbm affinity estimate (log intensity, higher = more binding, comparable within an allelic series); with ALX3 [11], 7.73 upbm affinity estimate (log intensity, higher = more binding, comparable within an allelic series); with ALX3 [12], 7.75 upbm affinity estimate (log intensity, higher = more binding, comparable within an allelic series).

With ACAGATTA, the binding signal was 10 upbm affinity estimate (log intensity, higher = more binding, comparable within an allelic series) with VAX1 [13]; 9.28 upbm affinity estimate (log intensity, higher = more binding, comparable within an allelic series) with VAX1 [14]; 9.72 upbm affinity estimate (log intensity, higher = more binding, comparable within an allelic series) with VAX1 [15].

As to CCACGCCA, the binding signal with CRX [16] is 8.11 upbm affinity estimate (log intensity, higher = more binding, comparable within an allelic series); with PAX4 [17], 9.43 upbm affinity estimate (log intensity, higher = more binding, comparable within an allelic series); with PAX4 [18], 9.33 upbm affinity estimate (log intensity, higher = more binding, comparable within an allelic series); with CRX [19], 8.32 upbm affinity estimate (log intensity, higher = more binding, comparable within an allelic series); with PAX4 [20], 9.45 upbm affinity estimate (log intensity, higher = more binding, comparable within an allelic series); with PAX4 [21] it was 9.5 upbm affinity estimate (log intensity, higher = more binding, comparable within an allelic series). The binding signal with PAX4 [22] was 9.5 upbm affinity estimate (log intensity, higher = more binding, comparable within an allelic series); in the test with PAX4 [23], 9.53 upbm affinity estimate (log intensity, higher = more binding, comparable within an allelic series); with CRX [24] it was 8.24 upbm affinity estimate (log intensity, higher = more binding, comparable within an allelic series).

For GGACCGCC, the binding signal is 8.02 upbm affinity estimate (log intensity, higher = more binding, comparable within an allelic series) with CRX [16]; 9.27 upbm affinity estimate (log intensity, higher = more binding, comparable within an allelic series) with PRRX1 [25]; 8.98 upbm affinity estimate (log intensity, higher = more binding, comparable within an allelic series) with HOXB6 [26]; 7.28 upbm affinity estimate (log intensity, higher = more binding, comparable within an allelic series) in the test with HOXA2 [27]; 8.13 upbm affinity estimate (log intensity, higher = more binding, comparable within an allelic series) with CRX [19]; 7.63 upbm affinity estimate (log intensity, higher = more binding, comparable within an allelic series) in the test with PITX2. Also, the binding signal in the test with HOXA2 [28] was 10.2 upbm affinity estimate (log intensity, higher = more binding, comparable within an allelic series); in the test with HOXA2 [29] it was 10.4 upbm affinity estimate (log intensity, higher = more binding, comparable within an allelic series); with CRX [24], 8.16 upbm affinity estimate (log intensity, higher = more binding, comparable within an allelic series); with PRRX1 [30], 9.42 upbm affinity estimate (log intensity, higher = more binding, comparable within an allelic series); with HOXA2 [31], 7.23 upbm affinity estimate (log intensity, higher = more binding, comparable within an allelic series); with HOXB6 [32], 9.08 upbm affinity estimate (log intensity, higher = more binding, comparable within an allelic series).

Turning to CCTAATAG, the binding signal in the test with CRX [16] is 9.68 upbm affinity estimate (log intensity, higher = more binding, comparable within an allelic series); in the test with CRX [19] it was 9.47 upbm affinity estimate (log intensity, higher = more binding, comparable within an allelic series).

Turning to TGTGTTAA, the binding signal is 10.4 upbm affinity estimate (log intensity, higher = more binding, comparable within an allelic series) in the test with CRX [16] and 10.2 upbm affinity estimate (log intensity, higher = more binding, comparable within an allelic series) with CRX [19].

Consider GAGGGCCC, for which the binding signal with CRX [16] is 8.25 upbm affinity estimate (log intensity, higher = more binding, comparable within an allelic series); with ALX4 [33], 7.97 upbm affinity estimate (log intensity, higher = more binding, comparable within an allelic series); with ALX4 [34], 7.92 upbm affinity estimate (log intensity, higher = more binding, comparable within an allelic series); in the test with CRX [19] it was 8.06 upbm affinity estimate (log intensity, higher = more binding, comparable within an allelic series); with PROP1 [35] it was 6.79 upbm affinity estimate (log intensity, higher = more binding, comparable within an allelic series); in the test with PROP1 [36] it was 6.72 upbm affinity estimate (log intensity, higher = more binding, comparable within an allelic series). The binding signal was 6.48 upbm affinity estimate (log intensity, higher = more binding, comparable within an allelic series) in the test with PROP1 [37] and 8.14 upbm affinity estimate (log intensity, higher = more binding, comparable within an allelic series) in the test with CRX [24].

For the sequence CTTACGAC, the binding signal with CRX [16] was 10.1 upbm affinity estimate (log intensity, higher = more binding, comparable within an allelic series); with CRX [19] it was 10 upbm affinity estimate (log intensity, higher = more binding, comparable within an allelic series).

In the case of AGCTCAGC, the binding signal in the test with CRX [16] is 9.88 upbm affinity estimate (log intensity, higher = more binding, comparable within an allelic series); with CRX [19], 9.76 upbm affinity estimate (log intensity, higher = more binding, comparable within an allelic series).

For GGGACCCC, the binding signal with CRX [16] was 8.14 upbm affinity estimate (log intensity, higher = more binding, comparable within an allelic series); with HOXB6 [26], 8.9 upbm affinity estimate (log intensity, higher = more binding, comparable within an allelic series); with CRX [19], 8.1 upbm affinity estimate (log intensity, higher = more binding, comparable within an allelic series); with CRX [24], 8.05 upbm affinity estimate (log intensity, higher = more binding, comparable within an allelic series); with HOXB6 [32], 9.08 upbm affinity estimate (log intensity, higher = more binding, comparable within an allelic series).

For AAAGATTA, the binding signal with CRX [16] was 12.9 upbm affinity estimate (log intensity, higher = more binding, comparable within an allelic series); with PAX4 [17], 10.9 upbm affinity estimate (log intensity, higher = more binding, comparable within an allelic series); with PAX4 [18], 11.2 upbm affinity estimate (log intensity, higher = more binding, comparable within an allelic series); with CRX [19], 12.8 upbm affinity estimate (log intensity, higher = more binding, comparable within an allelic series); with PAX4 [20] it was 11.1 upbm affinity estimate (log intensity, higher = more binding, comparable within an allelic series); in the test with PITX2 it was 12.3 upbm affinity estimate (log intensity, higher = more binding, comparable within an allelic series). The binding signal was 10.3 upbm affinity estimate (log intensity, higher = more binding, comparable within an allelic series) in the test with PAX4 [21] and 12.6 upbm affinity estimate (log intensity, higher = more binding, comparable within an allelic series) in the test with CRX [24].

Take CCGGGGCG: the binding signal is 8.1 upbm affinity estimate (log intensity, higher = more binding, comparable within an allelic series) with CRX [16]; 7.04 upbm affinity estimate (log intensity, higher = more binding, comparable within an allelic series) with HOXA2 [27]; 8.23 upbm affinity estimate (log intensity, higher = more binding, comparable within an allelic series) with CRX [19]; 10 upbm affinity estimate (log intensity, higher = more binding, comparable within an allelic series) in the test with HOXA2 [28]; 10.3 upbm affinity estimate (log intensity, higher = more binding, comparable within an allelic series) with HOXA2 [29]; 8.38 upbm affinity estimate (log intensity, higher = more binding, comparable within an allelic series) with CRX [24]. Besides, in the test with HOXA2 [31], the binding signal is 7 upbm affinity estimate (log intensity, higher = more binding, comparable within an allelic series).
